# In the library only some 2.6% were active in any assay of this set; here they are far more common.
# Cruzain noTriton: cruzain (T. cruzi) inhibition without detergent. purified cruzain, Z-FR-AMC fluorescence, no detergent. 2.3% of 200,000 active. Potency, µM, most hits filed as inhibitors; also: nearly all actives have a fitted effect of over 40% in size
# Target sequence (P25779 123-467 limits assumed): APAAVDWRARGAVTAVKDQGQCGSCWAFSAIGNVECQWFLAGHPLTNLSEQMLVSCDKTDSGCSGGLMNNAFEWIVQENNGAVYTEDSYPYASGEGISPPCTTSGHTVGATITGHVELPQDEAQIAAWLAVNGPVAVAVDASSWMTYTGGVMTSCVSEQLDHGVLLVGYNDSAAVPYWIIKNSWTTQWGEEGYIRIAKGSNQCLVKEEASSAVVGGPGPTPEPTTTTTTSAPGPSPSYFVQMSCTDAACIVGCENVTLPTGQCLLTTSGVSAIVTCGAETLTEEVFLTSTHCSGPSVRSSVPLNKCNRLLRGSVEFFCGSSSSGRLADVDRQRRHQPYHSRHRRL
#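 Detergent-free condition (0.00005% Triton X-100) in acetate buffer pH 5.5 with DTT. 1.5 nM enzyme and compound were pre-mixed 15 min, then 2 uM Z-FR-AMC substrate added; reaction progress from fluorescence change between first and third reads (60 s).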
# Cruzain Triton: inhibitors of Trypanosoma cruzi cruzain with detergent; purified cruzain, Z-FR-AMC fluorescence, 0.01% Triton; Potency, µM, usual class: inhibitors; 0.43% of 200,000 active; AID 1478; also: nearly all actives have a fitted effect of over 40% in size
#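 In this qHTS format, compounds are incubated with 1.5 nM cruzain for 15 min at room temperature before 2 uM Z-FR-AMC is added. Release of AMC is followed at 360/450 nm, and progress is taken as the 60 s fluorescence difference.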
# A number is an active result; n = inactive; u = inconclusive. Calls follow the shape of the dose curve; as a rule, active = well fitted curve in the direction sought with a large enough effect; inconclusive = small, poorly fitted or top-dose-only effect, or another doubt; inactive = no such curve, though single readings can be large; an effect the other way counts as inactive or inconclusive.
SMILES,Cruzain noTriton,Cruzain Triton
Cc1ccc(C)c(CN2C(=O)c3ccccc3S(=O)(=O)c3ccc(C(=O)N4CCN(c5ccccn5)CC4)cc32)c1,n,n
CCOC(=O)C1CCN(c2ncnc3c2c(-c2ccccc2)cn3-c2ccc(Cl)cc2)CC1,n,n
Cn1c(=O)c2c(-c3ccccc3Br)n(C(C)(C)C)cc2n(C)c1=O,n,n
COc1ccc(S(=O)(=O)N2CCN(c3ccc(Cl)c(Cl)c3)CC2)c2ccccc12,7.9µM,n
O=C(Cn1c(C(=O)N2CCN(C3CCCCC3)CC2)cc2sccc21)c1ccccc1,n,n
CCn1c2ccccc2c2cc(NC(=O)C(C)Oc3ccccc3)ccc21 (stereo not given),u,n
Cc1ccc(OCC(=O)Nc2ccc3nc(SCC(=O)N4CCOCC4)sc3c2)cc1,n,n
c1ccc(Nc2nc(-c3ccoc3)nc3ccccc23)cc1,u,n
O=C(Nc1ccccc1N1CCN(c2ccccc2)CC1)C12CC3CC(CC(C3)C1)C2,25.1µM,n
O=C(Nc1ncc(Cc2ccccc2Cl)s1)c1ccc(-c2cccc([N+](=O)[O-])c2)o1,6.3µM,n
Cc1ccc(C)c(CN2C(=O)c3ccccc3S(=O)(=O)c3ccc(C(=O)Nc4cc(F)ccc4F)cc32)c1,16µM,n
CC(C)(C)C(=O)CSc1nc2c(c(-c3cccs3)c1C#N)CCC2,25µM,n
O=C(NCCC1=CCCCC1)c1ccc2c(c1)N(Cc1cccc(Cl)c1)C(=O)c1ccccc1S2=O (stereo not given),13µM,n
C=CC1CC=CCC1 (stereo not given),n,n
CCCCCCCCCCCCC(=O)N1CCCC[C@H]1CNC(=O)[C@@H](N)CCCCN,n,n
COc1ccccc1NC(=O)c1sc(NC(=O)c2ccco2)c(C#N)c1C,n,n
CCCCCCN(CCCCCC)C(=O)Cc1c(-c2ccc(F)cc2)[nH]c2ccccc12,32µM,n
O=C(CSc1nc(C2CC2)nc2ccccc12)N1c2ccccc2Sc2ccccc21,25.1µM,n
Cc1cccc(NC(=O)c2ccc(-c3ccccc3)s2)c1,n,n
COc1cccc(NC(=O)CSc2nc3c([nH]c4ccccc43)c(=O)n2-c2cc(C)cc(C)c2)c1,16µM,n
Cc1c(NC(=O)c2ccc(N3CCCC3)c([N+](=O)[O-])c2)cccc1-c1nc2ccccc2s1,7.9µM,n
CN1CCC[C@@H]1c1cccnc1.O=C(O)c1ccccc1O.O=C([OH2+])c1ccccc1O.O=C([OH2+])c1ccccc1O.O=C([OH2+])c1ccccc1O.[Cu],n,n
COc1ccccc1CNc1ccc(-c2nc(C)no2)cc1[N+](=O)[O-],20µM,n
COc1cccc(NC(=O)/C(C#N)=C/c2ccc(-c3ccc(C)cc3)o2)c1,u,n
C[C@]12CC[C@H]3c4ccc(O)cc4CC[C@@H]3[C@H]1CC[C@@H]2OC(=O)CCc1ccccc1,n,n
SMILES,Cruzain noTriton,Cruzain Triton
O=C1C(Cl)=C(N2CCOCC2)C(=O)N1c1ccccc1Cl,n,u
CCN(c1ccccc1)S(=O)(=O)c1c(-c2ccc(C)cc2)csc1C(=O)OC,n,n
Cc1cccn2c(=O)c3cc(C(=O)NCc4ccco4)c(=N)n(CCOCCO)c3nc12,n,n
O=C(Nc1ccc2nc(-c3ccccc3)[nH]c2c1)c1cccs1,n,n
CN1CCc2nc(SCC(=O)Nc3ccc(OC(F)(F)F)cc3)c(C#N)c(-c3cccs3)c2C1,u,n
CC(C)CC(=O)Nc1ccc(C(=O)NNC(=O)C(c2ccccc2)c2ccccc2)cc1,25.1µM,n
COc1ccc(CC(=O)Nc2nnc(-c3cccc([N+](=O)[O-])c3)s2)cc1,u,n
CCCc1c(OCC(O)COc2ccc3c(=O)cc(C(=O)O)oc3c2CCC)ccc(C(C)=O)c1O (stereo not given),u,n
COc1cccc(N2CC(NC(=O)/C=C\c3ccc4c(c3)OCO4)CC2=O)c1 (stereo not given),n,n
COc1ccc(C(=O)n2nc(-c3ccco3)nc2NCc2cccs2)cc1,n,n
Cc1cc(N=Cc2c(O)n(-c3cccc(Cl)c3)c(=O)c3ccccc23)no1,n,n
CC(C)(CO)[C@H](O)C(=O)NCCC(=O)O,n,n
Cc1ccc(NC(=O)Cn2c(-c3cncs3)nc3ccccc32)c(Br)c1,u,n
Cc1ccccc1NC(=O)c1c(C)oc2ccc(O)c(CN3CCCCCC3)c12,n,n
Cc1nc2cnc(Nc3ccccc3)nc2n(Cc2cccs2)c1=O,n,n
O=C1NC(c2ccccc2)=N/C1=C/c1ccco1,n,n
COc1cc(OC)c2c(-c3cccc(-c4ccc(OC)c(F)c4)c3)cc(=O)oc2c1,31.6µM,n
CCc1ccc2ncc3c(-c4ccc(F)cc4)nn(CC(=O)NC4CCCCC4)c3c2c1,u,n
Cc1cc(C)nc(Nc2nc3ccccc3[nH]2)n1,n,n
CCC/C=C(\CCC)C(NC(=O)Oc1ccc(F)cc1)c1ccc(C(=O)OC)cc1 (stereo not given),n,n
COc1ccc(-c2nc(NC(=O)c3ccc(OCC(=O)Nc4ccc(F)cc4)c(OC)c3)sc2C)cc1,n,n
O=C(Nc1nc2c(s1)CCCC2)c1cc(-c2ccc3c(c2)OCO3)nc2ccccc12,5.01µM,n
C[N+]1(C)C[C@@H](O)C[C@@H]1C(=O)[O-],n,n
COc1ccc(Nc2nc(-c3cccs3)cs2)cc1,16µM,n
COc1ccccc1/C=C/C(=C1/C(=O)N(c2ccccc2)N=C1C)c1ccc(C)cc1,25µM,n
SMILES,Cruzain noTriton,Cruzain Triton
CC(=O)N/N=C/c1cc([N+](=O)[O-])ccc1OCCOc1ccccc1,n,n
O=C(Nc1nc2ccc(SC(F)F)cc2s1)c1ccc2c(c1)S(=O)(=O)c1ccccc1C2=O,5µM,n
Cc1cc(-c2csc(N)n2)c(C)n1CCC(C)C,25µM,n
O=C(On1c(-c2ccccc2)nc2ccccc2c1=O)c1ccco1,u,28µM
Cc1ccccc1C(=O)n1nc(-c2ccco2)nc1NCc1cccs1,n,n
CCOc1ccc(CCNC(=O)c2cccc(-n3c(C)nc4cccnc43)c2C)cc1,n,n
Cc1nc(N)sc1-c1csc(Nc2ccccc2)n1,13µM,25µM
COc1ccccc1NS(=O)(=O)c1cc(NC(=O)c2ccncc2)ccc1N1CCOCC1,u,n
COC(=O)/C(Cc1cc(Br)c(OC)c(Br)c1O)=N/O,n,n
Oc1c(C=Nc2cccc3cccnc23)sc2ccccc12,n,n
Cc1cccc(NS(=O)(=O)c2ccc(Cl)c(C(=O)Nc3ccccc3C)c2)c1,n,n
COc1ccc(-c2cccc(-c3cc(=O)oc4ccc(C(C)(C)C)cc34)c2)cc1,35.5µM,n
CCCNc1ncnc2c1c(-c1ccccc1)cn2-c1ccccc1,n,n
c1ccc(-c2nccc(-c3ccc(-n4cnc5ccccc54)cc3)n2)cc1,16µM,n
